Measured values: ChEMBL document CHEMBL1157539, “Thousands of chemical starting points for antimalarial lead identification” (Nature, 2010)
Where “and” joins values, the source holds several entries; their conditions need not be identical. Identical values can stand only once.

Key:
Format in all cases: functional
[1] = tested on: Plasmodium falciparum; assay: GSK_TCMDC: Inhibition of Plasmodium falciparum 3D7 in whole red blood cells, using parasite LDH activity as an index of growth. Test compounds present at 2uM
[2] = tested on: Plasmodium falciparum; assay: GSK_TCMDC: Inhibition of Plasmodium falciparum Dd2 in whole red blood cells, using parasite LDH activity as an index of growth. Test compounds present at 2uM
[3] = tested on: HepG2; assay: GSK_TCMDC: Percent inhibition of human HepG2 cell line. Test compounds present at 10uM.

| Compound | Inhibition [1] | Inhibition [2] | Inhibition [3] |
| --- | --- | --- | --- |
| OC(CNC12CC3CC(CC(C3)C1)C2)c1cccc(C(F)(F)F)c1 (stereo not given) | 97% | 98% | 16% |
| O=C(COc1ccc(Cl)cc1)N1CCC(CN2CCC(c3c[nH]c4ccccc34)CC2)CC1 | 89% | 13% | 48% |
| Oc1ccc2[nH]cc(C3=CCN(Cc4ccccc4)CC3)c2c1 | 94% | 67% | 1% |
| COC(=O)/C=C/c1ccc(CC(C)NCC(O)c2cccc(C(F)(F)F)c2)cc1.Cl (stereo not given) | 97% | 93% | 41% |
| Cc1[nH]c2ccccc2c1C1=CCN(CCCCC23CCCc4cccc(c42)NC3=O)CC1 (stereo not given) | 95% | 91% | 9% |
| CC(=O)Nc1ccc(CN2CCC(N(C)c3cc(NC(=O)c4cccc(F)c4)ccn3)CC2)cc1.O=C(O)C(F)(F)F | 85% | 0% | 4% |
| CC1=C(C(=O)NC2CCC(CN3CCC(c4c[nH]c5ccccc45)CC3)CC2)Cc2ccccc21 (stereo not given) | 97% and 99% | 15% and 24% | 41% and 37% |
| Cc1ccc(C(=O)Nc2ccnc(N(C)C3CCN(Cc4cccc(O)c4)CC3)c2)cn1.O=C(O)C(F)(F)F | 90% | 1% | 0% |
| O=C1COc2ccccc2N1CCN1CCC(NCc2ccc(-c3cccs3)cc2)CC1 | 87% | 18% | 37% |
| O=C(/C=C/c1ccc([N+](=O)[O-])cc1)NC1CCC(CN2CCC(c3c[nH]c4ccccc34)CC2)CC1 (stereo not given) | 100% | 61% and 81% | 30% and 34% |
| CNCCN(C)C(=O)Oc1c(Br)c(C)nc(C)c1-c1ccc(Oc2ccc(OC(F)(F)F)cc2)cc1.Cl | 98% | 98% | 19% |
| O=C(NC1CCC(CN2CCC(c3c[nH]c4ccccc34)CC2)CC1)c1cc(-c2cccc(Cl)c2)n(-c2ccc(Cl)cc2Cl)n1 (stereo not given) | 81% | 25% | 53% |
| O.Oc1cccc(C2CCCN(CCc3c[nH]c4ccccc34)C2)c1 (stereo not given) | 93% | 40% | 0% |
| CCOC(C(=O)OCC1CCCN(C)C1)(c1ccccc1)c1ccccc1 (stereo not given) | 98% | 3% | 13% |
| O=C(C=Cc1ccc(Br)cc1)NC1CCC(CN2CCC(c3c[nH]c4ccccc34)CC2)CC1 (stereo not given) | 100% | 98% | 71% |
| Cc1c2ccncc2c(C)c2c1[nH]c1ccccc12 [ELLIPTECINE] | 95% | 97% | 38% |
| CN1CC=C(c2c[nH]c3ccc(Br)cc23)CC1 | 88% | 80% | 0% |
| CC[C@H]1CN2CC[C@H]1C[C@H]2[C@H](OC(=O)c1ccccc1)c1cc(C#N)nc2ccc(OC)cc12 | 97% | 49% | 19% |
| Oc1ccc(CN2CCN(CCOC(c3ccc(F)cc3)c3ccc(F)cc3)CC2)cc1Cl | 96% | 87% | 19% |
| COc1ccc(N(c2nc(-c3cc(Cl)ccc3Cl)cs2)C2CCNCC2)cc1.O=C(O)C(F)(F)F | 91% | 4% | 17% |
| O=C(Cc1cc(=O)oc2cc(O)ccc12)N1CCC(CN2CCC(c3c[nH]c4ccccc34)CC2)CC1 | 94% | 0% | 1% |
| Br.CC[C@H]1CN2CCc3cc(OC)c(OC)cc3[C@@H]2C[C@@H]1C[C@H]1NCCc2c1cc(OC)c(O)c2I | 100% | 100% | 54% |
| Cc1cccc(C(=O)Nc2ccnc(N(C)C3CCN(Cc4cccc(O)c4)CC3)c2)c1.O=C(O)C(F)(F)F | 89% | 62% | 5% |
| N#Cc1ccc(N(CCCO)Cc2ccccc2C(F)(F)F)cc1C(F)(F)F | 91% | 23% | 7% |
| COc1ccc(-c2ccccc2)cc1NC(=S)NC1CCC(CN2CCC(c3c[nH]c4ccccc34)CC2)CC1 (stereo not given) | 100% | 98% and 95% | 27% and 51% |

| Compound | Inhibition [1] | Inhibition [2] | Inhibition [3] |
| --- | --- | --- | --- |
| CC(C)CNCc1cccc(-c2cccc(CN(C(=O)c3cccs3)C3CCN(Cc4ccccc4)CC3)c2)c1.O=C(O)C(F)(F)F | 90% | 36% | 14% |
| O=C(/C=C/c1cc(C(F)(F)F)ccc1F)N1CCC(CN2CCC(c3c[nH]c4ccccc34)CC2)CC1 | 96% | 14% | 22% |
| CNC(=O)c1ccc2[nH]cc(C3CCN(CC4CCN(C(=O)/C=C/c5ccc(Cl)c(Cl)c5)CC4)CC3)c2c1 | 100% | 88% | 3% |
| C/C=C1\CN2CC[C@H]1C[C@H]2[C@H](O)c1ccnc2ccc(O)cc12 | 98% | 0% | 0% |
| CC[C@@]1(O)C(=O)OCc2c1cc1n(c2=O)Cc2c-1nc1cc3c(cc1c2CN1CCOCC1)OCO3.O=C(O)C(F)(F)F | 89% | 80% | 81% |
| CCCc1c(C(=O)NC2CCC(CN3CCC(c4c[nH]c5ccccc45)CC3)CC2)cnn1-c1ccccc1 (stereo not given) | 92% | 7% | 33% |
| Cc1[nH]c2ccc(O)cc2c1C1CCN(CC2CCC(NC(=O)/C=C/c3c(Cl)cccc3Cl)CC2)CC1 (stereo not given) | 100% | 93% | 25% |
| O=C(/C=C/c1ccc(Cl)c(Cl)c1)NCC1CCC(N2CCC(c3c[nH]c4ccccc34)CC2)CC1 (stereo not given) | 100% | 95% | 48% |
| Cl.N#Cc1c(F)cc(N2CCC(NCC[C@H](N)Cc3ccc(F)c(F)c3)CC2)cc1F | 100% | 26% | 70% |
| CCCc1cc(O)c2c3c(c(=O)oc2c1)CN(C)CC3 | 98% | 50% | 12% |
| COC(=O)c1ccc(CC(C)NCC(O)c2cccc(I)c2)cc1 (stereo not given) | 87% | 54% | 15% |
| CC(=O)Nc1ccc(OCCN(CC(F)(F)F)c2ccc(C#N)cc2C(F)(F)F)cc1 | 81% | 83% | 0% |
| Cc1[nH]c2ccccc2c1C1CCN(CC2CCC(NC(=O)/C=C/c3ccc(Cl)c(Cl)c3)CC2)CC1 (stereo not given) | 100% | 93% | 15% |
| C/C=C1\CN2CC[C@H]1C[C@@H]2[C@@H](O)c1ccnc2ccc(O)cc12 | 98% | 0% | 0% |
| CC[C@H]1CN2CC[C@H]1C[C@H]2[C@H](O)c1cc(/C=C/c2ccccc2)nc2ccc(OC)cc12 | 99% | 99% | 16% |
| Cc1cc2cc(CNCCc3ccccc3Br)ccc2nc1N.Cl | 98% | 91% | 31% |
| O=C(/C=C/c1ccc(Cl)c(Cl)c1)N(Cc1ccccc1)C1CCC(CN2CCC(c3c[nH]c4ccccc34)CC2)CC1 (stereo not given) | 100% | 59% | 37% |
| O=C(CCCCCc1ccccc1)NC1CCC(CN2CCC(c3c[nH]c4ccccc34)CC2)CC1 (stereo not given) | 86% | 5% | 34% |
| Cc1[nH]c2ccc(O)cc2c1C1CCN(CC2CCC(NC(=O)/C=C/c3ccc(Cl)c(Cl)c3)CC2)CC1 (stereo not given) | 100% | 95% | 19% |
| COc1ccc(F)cc1-c1csc(N(c2ccc(F)cc2)C2CCNCC2)n1.O=C(O)C(F)(F)F | 94% | 0% | 15% |
| CCOc1ccc2nccc([C@@H](O)[C@@H]3C[C@@H]4CCN3C[C@@H]4CC)c2c1 [ETHYLHYDROCUPREINE] | 99% | 51% | 1% |
| O=C(/C=C/c1ccccc1Cl)NC1CCC(CN2CCC(c3c[nH]c4ccccc34)CC2)CC1 (stereo not given) | 100% and 99% | 51% and 35% | 33% and 41% |
| CC(Cc1ccc(Sc2ccccc2)cc1)NCC(O)c1cccc(C(F)(F)F)c1 (stereo not given) | 99% | 53% | 0% |
| COC(=O)c1ccc(CC(C)NCC(O)c2cc(Cl)c(N)c(Cl)c2)cc1 (stereo not given) | 91% | 66% | 0% |
| Cc1cc(C)c(CC(C)NCC(O)c2cccc(C(F)(F)F)c2)c(C)c1.Cl (stereo not given) | 100% | 99% | 0% |
